Reference: PubChem BioAssay (NCI)
Compounds without any hit were thinned out: in the full panel of roughly 83,000, 20% have a hit.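 Activity criterion: percent growth below 10, measured after cells in 96-well plates were exposed to a single compound concentration for 48 hours.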 Unmarked numbers belong to inactive results. Activity calls are given as the source filed them.

Tested on: HL-60(TB) leukemia
Test: NCI-60 one-dose screen, 48 h (100 = growth as untreated, 0 = no growth, -100 = all killed)
Conditions: 10 µM unless noted

Compound | growth
O=S(=O)(NCCNc1nccc(-c2c(-c3ccc(F)c(O)c3)nc3occn23)n1)c1ccc(Cl)cc1 | 96.6%
CCCCCCc1nc2nc(Cl)c(Cl)nc2[nH]1 | 39.6%
Cc1nc([N+](=O)[O-])c(Sc2nncc(-c3ccccc3)n2)n1C | 91.7%
CCCn1c(=S)sc2c1nc(C)n1c(Nc3ccccc3)nnc21 | 45.3%
C=C1CCC2C3(C)COC(c4ccc(NC(C)=O)cc4)OC3CCC2(C)C1C/C=C1/C(=O)OCC1O (configuration not stated) | 32.8%
COC(=O)[C@H](Cc1cn(C)cn1)NC(=O)[C@H](Cc1c[nH]c2ccccc12)NC(=O)Nc1cc(C(F)(F)F)cc(C(F)(F)F)c1 | -54.5% [100 µM] (active)
Cc1cc2[nH]c(=O)c3c4ncccc4cn3c2cc1C | 37.2%
O=C1c2c[n+](Cc3ccccc3)ccc2-c2nc3ccccc3c3ccnc1c23 | -29.6% (active)
COc1ccc(C2CC(c3ccccc3)=NN2C(=O)c2cc(OC)c(OC)c(OC)c2)cc1O (configuration not stated) | -29.3% (active)
COc1cc2nc3c(=O)n(CCN(C)C)cnn3c(=O)c2cc1OC | 106%
O=C1NC(=O)c2ncccc21 | 115%
Cc1ccccc1-c1cc(Cc2ccccc2O)c(=O)[nH]n1 | 84.1%
Cc1ccc(C(=O)/C(=C/c2ccc([N+](=O)[O-])cc2)SCc2ccc(Cl)cc2)cc1 | 58%
CCN1CCN(C(=O)[C@]23CCC(C)(C)C[C@@H]2C2=CC[C@@H]4[C@@]5(C)C/C(=C/c6cccnc6)C(=O)C(C)(C)[C@@H]5CC[C@@]4(C)[C@]2(C)CC3)CC1 | -37.3% (active)
O=C(/C(=C/c1ccccc1)CBr)c1ccccc1 | 9.09% (active)
CCCCN(CC)CCCCCCCCCCN1CCCc2cc(OC)ccc21 | -54% (active)
CCOC(=O)CNS(=O)(=O)CC(=O)c1ccccc1 | 102%
Cc1ccc(S(=O)(=O)OC[C@@]2(C)CC[C@]3(C)CC[C@]4(C)C(=CC[C@@H]5[C@@]6(C)CCCNC(C)(C)[C@@H]6CC[C@]54C)[C@@H]3C2)cc1 | -63% (active)
Cc1ccc(-c2nc3nc(-c4ccc(Br)cc4)nc(N4CCCNCC4)c3o2)cc1 | -47.3% (active)
CCCCCn1sc(=O)n(Cc2ccc(CNC(=O)OCc3ccc4c(Cl)cc(Cl)c(O)c4n3)cc2)c1=O | 63.5%
CCOC(=O)c1cc2oc(/C=C/c3cc(=O)c4cc(Cl)ccc4o3)cc2[nH]1 | 93%

Compound | growth
Cc1ccc(C2=NN3C(C2)c2cc(Br)ccc2OC32CCN(Cc3ccccc3)CC2)o1 (configuration not stated) | 90.4%
COc1cc(/C=C/CO)cc(OC)c1O[C@@H]1O[C@H](CO)[C@@H](O)[C@H](O)[C@H]1O | 85.9%
CC(=O)Oc1cc2cnc3c4cc(OC(C)=O)c(OC(C)=O)cc4ccc3c2cc1OC(C)=O | -2.79% (active)
CC(=Nc1ccccc1)C1=C(O)C(Cc2ccc(F)cc2)NC1=O (configuration not stated) | -12.3% (active)
Oc1ccc(CCCCCCc2ccc(O)cc2)cc1 | 100%
CCc1ccc(CNCC(O)c2ccccc2)cc1 (configuration not stated) | 95.7%
CC(C)N1C(=O)S/C(=C2/SC(=O)N(C(C)C)C2=O)C1=O | 98.4%
c1ccc(-c2oc(-c3ccccc3)c3ccccc23)cc1 | 109%
CCCCCC/C=C1\CCC(CN2CCCC2)C1=O (configuration not stated) | 62.2%
COc1cc(-c2nn(-c3cccc(NC(=O)c4ccc(Cl)c(C(F)(F)F)c4)c3)cc2-c2ccncc2)ccc1Cl | 3.23% (active)
CCN(CC)CCCC(C)N=C(C1=C(C(=NC(C)CCCN(CC)CC)c2cccc(OC)c2)C(=O)NC1=O)c1cccc(OC)c1 (configuration not stated) | -49.3% (active)
COc1cc(N2C(=O)[C@H](Cl)C2c2ccc(SC)cc2)cc(OC)c1OC (some centres not stated) | -36.1% (active)
COc1cc(-c2nn(-c3ccccc3)cc2-c2ccnc(NCCNS(=O)(=O)c3ccc(Cl)cc3)n2)ccc1Cl | -35.9% (active)
Ic1ccc(SSc2ccc(I)cc2)cc1 | 80.4%
Cc1[nH]n(-c2cccc(Cl)c2)c(=O)c1/C=C1\C=Nc2ccc(Br)cc21 | 38.5%
CCCCCCC/C=C/[C@H]1O[C@]23C(=O)C[C@@]4(C[C@@H](OC5OC(CO)C(O)C(O)C5O)C[C@@H]4[C@H]2C=C1C)OC3=O (some centres not stated) | -13.1% (active)
CN(C(=S)S(=O)(=O)C12CC3CC(CC(C3)C1)C2)c1ccccc1 | 11.5%
CCCCCOc1ccc(/C=N/Nc2cc(C)nc3ccc(Cl)cc23)cc1 | 0.0681% (active)
Clc1ccc2c(c1)C[C@H]1C[C@@H](c3cccs3)N2O1 | 107%
Cc1c(C)c(C)c([N+](=O)[O-])c([N+](=O)[O-])c1C | 109%
CCOc1cccc2c(NC(C)CCCN(CC)CC)c(C)cnc12 (configuration not stated) | 105%

Compound | growth
CC1(C)[C@@H](O)CC[C@]2(C)[C@H]3CC[C@@H]4[C@H]5[C@H](C(=O)/C=C/c6ccc(C(F)(F)F)cc6)CC[C@]5(CO)CC[C@@]4(C)[C@]3(C)CC[C@@H]12 | 28.1%
COc1cc([N+](=O)[O-])c2ncccc2c1O | 72.1%
O=C(O)c1ccccc1Cc1ccc2c(c1)CCCC2 | 130%
S=C1SCN(CCc2ccccc2)CN1CCc1ccccc1 | 89.7%
NC(=O)c1cccc(-n2ccc3cc(NC(=O)Nc4cc(C(F)(F)F)cc(C(F)(F)F)c4)ccc32)n1 | 39.3%
COc1cc(Nc2ncccc2/C=C/C(=O)c2cc(OC)c(OC)c(OC)c2)cc(OC)c1OC | 73.1%
COc1ccc2nc3cc(Cl)ccc3c(NCCCCCN3CCCCC3)c2c1 | -42.2% (active)
O=C1/C(=C/c2ccccn2)CCc2ccccc21 | 56.6%
CN1COc2ccc3ccccc3c2C1 | 93.2%
O=C(c1ccccc1)C(CCc1ccccn1)CCc1ccccn1 | 107%
CC1(C)c2[nH]c3ccccc3c2C[C@]2(C)[C@H]3C(=O)C=C4[C@@H]5C[C@@](C)(C(N)=O)CC[C@]5(C)CC[C@@]4(C)[C@]3(C)CC[C@@H]12 | 59.9%
c1cc(CNC23CC4CC(CC(C4)C2)C3)cc(C[N+](Cc2cccc(CNC34CC5CC(CC(C5)C3)C4)c2)(Cc2cccc(CNC34CC5CC(CC(C5)C3)C4)c2)Cc2cccc(CNC34CC5CC(CC(C5)C3)C4)c2)c1 (configuration not stated) | -29.5% [42 µM] (active)
COc1cc(C(=O)CCCl)ccc1O | 95.8%
CC(C)[C@@H]1CC[C@]2(CO2)[C@@H]2C(=O)OCC(C(=O)O)=C[C@H]21 | -12.4% (active)
CCOC(=O)C1=C(C)N=c2s/c(=C\c3cc(Cl)ccc3O)c(=O)n2C1c1ccc(OC)cc1 (configuration not stated) | 98%
CCc1c(C)c2cc3c(c(C)c2oc1=O)OCC(=O)N3 | 75.9%
COc1ccc(/C=C2\CCCC3=C2N=C2SC(C)=NN2C3c2ccc(OC)c(OC)c2)cc1OC (configuration not stated) | -14.5% (active)
CCN(CC)c1ccc(CNc2cc(C)nc3ccc(OC)cc23)cc1 | -56.3% (active)
C=C1CCC2C3(C)COC(c4ccc(OC)cc4Br)OC3CCC2(C)C1/C=C/C1=CCOC1=O (configuration not stated) | 31.8%
Cc1ccc(CS/C(=C\c2ccc([N+](=O)[O-])cc2)C(=O)c2ccc(F)cc2)cc1 | 30.4%
Cc1ccc(C(=O)NN2C(=O)CSC2c2cccc([N+](=O)[O-])c2)cn1 (configuration not stated) | 82.7%

Compound | growth
O=C1CCC2=C3C4CCCCC4C(=O)C4CCCC(OC2C1)C34 (configuration not stated) | -17.1% (active)
c1ccc2c(-c3nc(-c4c[nH]c5ncccc45)cs3)c[nH]c2c1 | 88%
CNC(=O)c1cc(Oc2ccc3c(c2)sc2nc(-c4cc(C(F)(F)F)cc(C(F)(F)F)c4)cn23)ccn1 | 45.7%
COc1ccc(OC)c(Cn2cc3c(c2-c2ccccc2)CCc2cnoc2-3)c1 | 32.2%
COc1ccc2sc(-n3nc4nc5n(c(=O)c4c3N)-c3ccccc3Sc3ccccc3-5)nc2c1 | 66.6%
COc1ccc(-n2ncc3c2ccc2cc(S(=O)(=O)c4ccccc4)c(=O)n(C)c23)cc1 | 110%
S=C(N/N=C/c1cc(Cl)cc(Cl)c1)NC12CC3CC(CC(C3)C1)C2 | 104%
COc1ccc(N=N/N=c2\sc3cc(OC)ccc3n2C)cc1 | 102%
COc1cc2nc(-c3ccc(C(F)(F)F)cc3)cc(OCCCN3CCCC3)c2cc1OC | 36.9%
O=C(NCCO)Nc1ccc(-c2nc(N3CCOCC3)c3cccn3n2)cc1 | 24.2%
CCOC(=O)c1c(C=O)nc2ccccc2c1/C=C/c1ccc(Cl)cc1 | 69.7%
Cc1cc(N(CCCNc2ccnc3cc(Cl)ccc23)Cc2ccco2)nc(N2CCN(C)CC2)n1 | 38%
Cc1c(C)c2c(c(C)c1OC(=O)CCC(=O)[O-])CCC(C)(CCCCCCCCCCC[P+](c1ccccc1)(c1ccccc1)c1ccccc1)O2 (configuration not stated) | -35.2% (active)
CC1Cc2c(Cl)ncnc2N(C)c2ccc(O)cc21 (configuration not stated) | 91.4%
CCc1ccc(-c2nc(SCC(=O)NC3CCCCC3)n[nH]2)cc1 | 56.3%
CCOC(=O)c1sc(-c2ccc(OS(=O)(=O)C[C@]34CCC(CC3=O)C4(C)C)c(C=O)c2)nc1C | -5% (active)
COc1ccc(CSc2nc3cc(OC)c(OC)cc3c(=O)n2-c2ccc(Cl)cc2)cc1 | 104%
CN(C)c1ccc(-c2ccc3c(c2)c(-c2ccccc2)nc(=O)n3C)cn1 | 43.5%
CCOC(=O)CC1CSC(N/N=C/c2ccc(-n3cccn3)cc2)=N1 (configuration not stated) | 94%
